# VCAM1 TNFa inh: inhibitors of TNFa-induced VCAM1 expression, primary screen, imaging, HUVEC, TNFa stimulus, immunofluorescence | AID 802, 2007 | HUVEC TNFa-induced VCAM-1 immunofluorescence, high-content imaging | inhibition, % at 2 µM | hit rate 0.48% among 95,000;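 active means inhibition above the batch mean plus 3 SD, with images confirmed as a hit by eye, cut at about 37% in these data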;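 further: 0% = TNF-stimulated DMSO wells and 100% = unstimulated control wells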
# HUVEC tox TNFa: cytotoxicity in TNFa-stimulated HUVEC, primary screen, cytotoxicity control for VCAM1 expression modulator project, imaging, Hoechst nuclei count. hit rate 0.17% among 93,000. cell count reduction, % at 2 µM. HUVEC TNFalpha-stimulated, Hoechst cell count;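 active means cell count reduction exceeding the screen mean by over 5 SD, scaled to untreated wells per plate, cut at about 78% in these data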;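 further: cells counted after 24 h of TNF alpha exposure following the 1 h pretreatment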
# F-actin modifier: modifiers of F-actin cytoskeleton organization, primary screen, imaging, HUVEC, phalloidin staining, high-content imaging; HUVEC TNFa F-actin phalloidin imaging; inhibition, % at 2 µM; hit rate 0.18% among 91,000;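 active means inhibition above the batch mean plus 3 SD and confirmed as a hit by visual image inspection, cut at about 30% in these data, passing the limit was not always enough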
# S1P2 agonist: S1P2 receptor agonists, primary screen, cell-based; S1P2-expressing cell line, agonist reporter read-out; hit rate 0.46% among 97,000; Sphingosine 1-phosphate receptor 2 (Homo sapiens), O95136; AID 729, 2007; activation, % at 4.5 µM; in the data active means activation above about 16%;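 further: 0% = vehicle low control and 100% = maximal reference agonist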
# Target sequence (O95136 whole entry, looked up): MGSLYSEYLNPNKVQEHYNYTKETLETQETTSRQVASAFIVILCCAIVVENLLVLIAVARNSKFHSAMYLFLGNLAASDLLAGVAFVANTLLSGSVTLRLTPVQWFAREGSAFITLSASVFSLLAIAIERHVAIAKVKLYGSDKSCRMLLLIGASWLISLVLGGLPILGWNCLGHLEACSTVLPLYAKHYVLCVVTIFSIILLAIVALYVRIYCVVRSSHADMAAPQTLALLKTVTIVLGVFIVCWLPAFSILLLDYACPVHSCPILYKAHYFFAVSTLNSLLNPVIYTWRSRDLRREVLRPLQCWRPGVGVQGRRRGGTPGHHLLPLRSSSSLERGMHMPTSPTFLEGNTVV
# E-sel TNF inh: E-selectin induction blockers in HUVEC – imaging, immunofluorescence, high content, primary screen | HUVEC TNFa-induced E-selectin immunofluorescence | inhibition, % at 2 µM | hit rate 0.71% among 120,000 | AID 1246, 2008;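 active means inhibition above the batch mean plus 3 SD, and confirmed as a hit on visual image review, cut at about 43% in these data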;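 further: 0% = TNF-stimulated DMSO wells and 100% = unstimulated control wells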
# S1P2 blocker: human S1P2 receptor antagonists, primary screen, cell-based. Sphingosine 1-phosphate receptor 2 (Homo sapiens), O95136. cell-based S1P2 antagonist assay, inhibition at 5 uM. inhibition, % at 5 µM. hit rate 0.21% among 97,000; in the data active means inhibition above about 45%;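 further: CRE beta-lactamase reporter cells expressing human S1P2 stimulated with S1P; 0% = agonist at EC80 alone and 100% = agonist plus reference antagonist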
# * hit, by the source's call; nt = not tested or not shown. Hits are enriched below; roughly 1.6% of the tested compounds scored in any of these assays.
SMILES,VCAM1 TNFa inh,HUVEC tox TNFa,F-actin modifier,S1P2 agonist,E-sel TNF inh,S1P2 blocker
CCN1CCN(C(C(=O)NC2CCCCC2)c2ccc(Cl)cc2)CC1 (stereo unspecified),7.2,-3.8,-2.4,-4.4,17.8,-22.9
CCOC(=O)C1CCCN(C(=O)COC(=O)c2cc(=O)c3ccccc3o2)C1 (stereo unspecified),-5.0,0.8,-18.4,-6.2,63.6*,9.0
Cn1nnnc1SCC(=O)N1CCN(c2cccc(Cl)c2)CC1,-11.6,-13.8,12.2,-4.3,0.7,-12.2
COCC(=O)OCC(=O)Nc1cc([N+](=O)[O-])ccc1Cl,nt,nt,nt,nt,-5.7,nt
O=C(NCC1CCCO1)c1ccc(C(=O)NCC2CCCO2)cc1 (stereo unspecified),nt,nt,nt,-4.6,-1.4,-3.7
O=S(=O)(c1cccs1)N1CCN(CC(O)COc2cccc(Br)c2)CC1 (stereo unspecified),94.1*,55.0,-13.0,-10.2,-7.8,7.1
COc1ccc(-n2c(C)cc(C(=O)COc3ccc(C)nc3[N+](=O)[O-])c2C)cc1,nt,nt,nt,nt,62.0*,nt
COc1cc(NC(=O)Cc2nn(C)c(=O)c3ccccc23)cc(OC)c1OC,5.2,-8.5,11.1,-5.0,50.1*,-4.9
C/C=C(/C)C(=O)OC1c2c(ccc3ccc(=O)oc23)OC(C)(C)C1OC(C)=O (stereo unspecified),-3.7,-5.3,-21.0,20.2*,-11.6,-5.1
O=C1c2ccccc2-c2c1cccc2C(=O)N1CCOCC1,13.1,-14.8,9.0,1.3,15.2,-19.3
Cc1nc2ccccc2n1CCc1nc2c3ccccc3nc(SCC#N)n2n1,11.3,0.7,5.3,39.4*,-21.2,-0.7
CCc1nc(C)c(C#N)c2cc(OC)c(OC)cc12,27.7,6.7,6.2,25.6*,-2.8,-50.2
NC(=O)c1ccc(-c2ccc(Br)cc2)o1,-8.3,-9.8,-2.6,-1.2,43.3*,8.4
COc1ccc2c(c1)C(=NN)c1cc(OC)ccc1-2,15.8,-12.1,-4.2,5.8,14.9,-22.5
CCc1ccc(NC(=O)N(Cc2ccco2)C(C)c2cccs2)cc1 (stereo unspecified),18.6,4.7,3.7,40.9*,-7.7,9.4
COC(=O)NNC(=S)NCc1ccc(C)cc1,nt,nt,nt,nt,-12.2,nt
O=C(C1CCN(S(=O)(=O)N2CCOCC2)CC1)N1CCN(Cc2ccc3c(c2)OCO3)CC1,2.5,-7.5,-35.8,-4.3,15.4,11.2
COc1ccc(OC)c(NC(=O)Cc2nn(C)c(=O)c3ccccc23)c1,-11.9,10.8,-29.6,-0.3,-6.0,-17.9
COc1cccc(Cn2c(N)c(C#N)c3nc4ccccc4nc32)c1OC,25.6,3.4,3.0,24.1*,-10.4,-37.2
CN(C)CCCNS(=O)(=O)c1ccc(N2CCC(c3ccc(Cl)cc3)=N2)cc1,30.9,13.6,nt,202.3*,5.8,-213.8
CCOC(=O)N/N=C(\C)c1ccc(C)o1,nt,nt,nt,nt,7.3,nt
CCCOc1ccc2oc(=O)c3c(c2c1)CCCN3C(=O)CN(C)Cc1ccccc1,20.6,-12.0,1.6,-5.4,-74.3,-7.4
CCn1cc(C(=O)NCc2ccc(C)o2)c2cc(OC)c(OC)cc2c1=O,4.8,-40.8,2.3,17.4*,nt,-21.7
CCN(CC)S(=O)(=O)c1ccc(N2CCCCC2)c(NC(=O)c2ccncc2)c1,nt,nt,nt,nt,-13.1,nt
CCOC(=O)C1C(=O)NC(N2CCCCC2)=NC1c1ccco1 (stereo unspecified),97.0*,12.5,-16.2,-1.0,1.5,-19.2
SMILES,VCAM1 TNFa inh,HUVEC tox TNFa,F-actin modifier,S1P2 agonist,E-sel TNF inh,S1P2 blocker
CCCCC(=O)Nc1sc2c(c1C(=O)OCC)CCC(C=O)=C2Cl,9.2,30.3,-19.6,-5.3,-36.2,13.1
CC(C(=O)Nc1ccccc1)N(C)CCOc1ccc(Br)cc1 (stereo unspecified),nt,nt,nt,nt,-5.7,nt
CCOC(=O)c1c(C)c(C(=O)Nc2ccc3c(c2)OCCO3)c(C)n1C,nt,nt,nt,nt,95.6*,nt
Cn1cc([N+](=O)[O-])c(C(=O)Nc2nc(-c3ccc(Cl)cc3)cs2)n1,30.2,29.4,9.8,0.3,97.8*,27.3
N#Cc1ccccc1NC(=O)CSc1nnc(-c2ccncc2)o1,nt,nt,nt,nt,21.0,nt
CCOC(=O)C1CCCN(C(=O)c2cc(=O)c3ccccc3o2)C1 (stereo unspecified),-3.7,-34.5,6.2,-4.7,-1.4,12.8
COc1cc(Cn2c(N)c(C#N)c3nc4ccccc4nc32)cc(OC)c1,5.7,-14.1,-6.3,14.5,-19.8,-35.4
CCOC(=O)N1CCc2c(sc3c2c(=O)n(Cc2ccccc2)c(=O)n3Cc2cccc(C)c2)C1,nt,nt,nt,nt,88.3*,nt
OCCOCCn1c2ccccc2c2ccccc21,19.6,39.3,-7.6,0.1,nt,12.7
CCN1CCCC1CNC(=O)C(=O)NC1CC1 (stereo unspecified),nt,nt,nt,nt,-5.0,nt
CCOC(=O)N1CCC(NC(=O)Cc2ccc(-n3c(=O)[nH]c4ccccc4c3=O)cc2)CC1,1.1,-24.6,6.5,-2.5,-1.2,-4.1
CCC(C)(C#CCN1CCCCC1)OCCC#N (stereo unspecified),nt,nt,nt,nt,-4.3,nt
O=C(Cc1coc2ccc3ccccc3c12)N1CCCC1,11.3,6.1,1.1,25.5*,-5.8,-28.7
CC(C)CC(=O)n1sc(NC(=O)c2ccccc2)nc1=O,9.6,-28.8,50.4,-4.2,100.0*,10.1
O=C1C2ON(c3ccc(Cl)cc3)C(c3ccco3)C2C(=O)N1c1ccccc1 (stereo unspecified),9.5,-9.9,-10.9,-3.5,10.0,-6.0
CCc1ccc(CN(C)C(=O)c2cc(COc3c(F)cccc3F)on2)cc1,nt,nt,nt,nt,83.2*,nt
CCOC(=O)c1c(NC(=O)CSc2nnc(-c3ccccc3)n2CC)sc(C(C)=O)c1C,4.0,-40.7,18.8,-2.2,99.7*,-12.5
CC1(C)CC(=O)C(C=NCC2CCCO2)=C(O)C1 (stereo unspecified),-6.5,3.3,12.2,-1.0,79.9*,-21.9
C=CCc1cccc2cc(C(=O)NNC(=O)c3ccncc3)c(=O)oc12,nt,nt,nt,nt,1.5,nt
CC(C)C(NC(=S)Nc1ccccc1)C(=O)O (stereo unspecified),nt,nt,nt,nt,4.6,nt
CN(C)CCCNS(=O)(=O)c1cc(Cl)ccc1Cl,7.9,-4.8,-27.7,-3.5,16.0,12.2
CN(C)C(=O)COc1ncnc2scc(-c3ccc(F)cc3)c12,nt,nt,nt,nt,-54.9,nt
Cc1ccccc1-n1ncc2c([N+](=O)[O-])cc([N+](=O)[O-])cc21,0.8,-14.6,-4.5,-6.1,-13.7,-0.2
O=C(NCc1cccnc1)/C(=C/c1ccc(-c2cccc(C(F)(F)F)c2)o1)NC(=O)c1ccccc1,3.8,-35.8,-1.4,-2.8,-0.1,-4.2
O=C(CN1CCC(n2cnc3cc(F)ccc32)CC1)Nc1ccccc1Br,nt,nt,nt,nt,21.1,nt
COc1ccc(CCNC(=O)COc2ncnc3cc([N+](=O)[O-])ccc23)cc1,nt,nt,nt,nt,74.1*,nt
Cc1cc(C)c2c(n1)sc1c(N3CCOCC3)ncnc12,60.8*,11.3,-33.4,4.0,-12.3,-33.2
Cc1cc(=O)[nH]c(SCC(=O)NCc2ccco2)n1,10.5,19.2,31.3,-6.9,100.0*,0.0
c1ccc(CN2CCN(c3ncnc4c3[nH]c3ccccc34)CC2)cc1,-7.7,-14.4,-3.5,-6.4,16.5,78.1*
O=C(Nc1ccccc1)c1nnsc1S(=O)c1ccc(Cl)cc1 (stereo unspecified),43.1*,4.1,24.6,-5.6,79.5*,64.3*
